Screening results from PubChem BioAssay.
Sampled rows, rich in hits. Any-hit rate of the full collection: about 19%.
KB-V1 cytotox: KB-V1 MDR subline cytotoxicity | KB-V1 MDR cells viability, CellTiter-Glo, 72 h | AID 1347076 | 3.4% of 400,000 active | Potency, µM (highest dose often 46.1 µM), most hits filed as cytotoxic; note: nearly all actives have a fitted effect of over 60% in size
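In this primary screen, KB-V1 cells overexpressing P-gp are incubated with library compounds (lowest to highest concentration) for 72 h at 37 degrees C before a luminescent ATP viability read.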
DT40 TDP1 no CPT: qHTS for Inhibitors of human tyrosyl-DNA phosphodiesterase 1 (TDP1): qHTS in cells in absence of CPT; DT40 Tdp1-/- hTDP1 cells, no CPT, ATP luminescence, 48 h; Potency, µM (titrated, usually from 46.2 µM), for the others: at the top dose activity change, negative = growth inhibition, hits mostly inhibitors; 15% of 420,000 active; AID 686978, 2013; note: nearly all actives have a fitted effect of over 55% in size
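Chicken DT40 Tdp1-/- cells stably complemented with human TDP1 were seeded at 400 cells/well with DMSO in place of 20 nM camptothecin. After compound pinning, cells grew at least 48 hr at 37 °C; viability read by CellTiter-Glo luminescence.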
TDP1 cell CPT: growth inhibition of DT40 Tdp1-/-;hTDP1 cells with camptothecin (screen for TDP1 inhibitors) | chicken DT40 Tdp1-/-;hTDP1 cells + 20 nM CPT, ATP luminescence, 48 h | Potency, µM (doses to about 46.2 µM), for inactives: at the highest dose activity change, negative = growth inhibition, usual class: inhibitors | 12% of 420,000 active | AID 686979; note: nearly all actives have a fitted effect of over 55% in size
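Chicken DT40 Tdp1-/- cells complemented with human TDP1, 400 cells/well, exposed to compounds plus 20 nM camptothecin for at least 48 h at 37 C; viability read as ATP content by CellTiter-Glo luminescence.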
HT1080-NT tox: kills 2HG-producing HT-1080-NT fibrosarcoma cells | HT-1080-NT fibrosarcoma viability, CellTiter-Glo ATP luminescence, 48 h | Potency, µM (doses to about 46.1 µM), without a hit: top-dose activity, negative = less viability, hits mostly cytotoxic | 1.6% of 360,000 active | AID 686970;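 note: NT is the 2HG producing partner of a matched IDH1 knockdown line; 0% = DMSO-treated cells and -100% = media-only wells without cells; nearly all actives have a fitted effect of over 55% in size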
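Compounds were tested in concentration-response format on HT-1080-NT cells for 48 hours at 37 degrees C. Cell viability came from CellTiter-Glo luminescence; curves were classified by r2, response magnitude and activity.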
KB-3-1 tox: kills parental KB-3-1 adenocarcinoma cells. AID 1347075. Potency, µM (titrated, usually from 46.1 µM), usual class: cytotoxic. 1.4% of 400,000 active. KB-3-1 viability, CellTiter-Glo ATP luminescence, 72 h; note: nearly all actives have a fitted effect of over 60% in size
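KB-3-1 cells, DMEM (no phenol red) + 10% FBS; compound by pin transfer, 72 h, 37 °C. Readout: CellTiter-Glo luminescence after 10 min. Data normalized, curve-fitted.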
HT1080 IDH1KD tx: kills HT-1080 cells with IDH1 knockdown | HT-1080 IDH1 knockdown viability, ATP luminescence, 48 h | Potency, µM (doses to about 46.1 µM), for the others: at the top dose activity, negative = toxicity, hits mostly cytotoxic | 2% of 360,000 active;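 note: 0% = DMSO wells and -100% = cell-free medium wells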
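% activity derives from luminescence (CellTiter-Glo), normalised to DMSO and no-cell wells. HT-1080-IDH1KD cells, 750/well, had 48 h compound exposure at 37 °C.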
* hit, by the source's call; i = inactive; ? = inconclusive; / = no result shown. Calls come from the whole dose curve; as a rule, active = well fitted curve in the direction sought with a large enough effect; inconclusive = small, poorly fitted or top-dose-only effect, or another doubt; inactive = no such curve, though single readings can be large; an effect the other way counts as inactive or inconclusive. Unless noted, % is set by controls: 0 for no effect and ±100 for the full control effect; potency is the fitted concentration of half-maximal effect.

SMILES	KB-V1 cytotox	DT40 TDP1 no CPT	TDP1 cell CPT	HT1080-NT tox	KB-3-1 tox	HT1080 IDH1KD tx
COc1cccc(CNC(=O)C2CCN(c3nc4ccc(Cl)cc4[nH]3)CC2)c1	i	?	20.6µM*	/	i	/
CCc1ccc(OCC(=O)Nc2cc(-c3ccc(C)cc3)no2)cc1	i	-2.9%	-15.7%	/	i	/
O=C(NC1CCCC1)N[C@@H]1CC[C@@H](CC(=O)N2CCOCC2)O[C@@H]1CO	i	8.8%	1.6%	26.5%	i	23.6%
O=S(=O)(/N=C(/Sc1ccc(Cl)cc1)c1ccccc1)c1ccccc1	i	14.1µM*	10µM*	/	i	/
Cc1c(C2=CCN(S(=O)(=O)c3ccc(Cl)cc3)CC2)c2ccccc2n1CC(=O)N1CCCC1	i	?	?	/	i	/
C/C(=N\NC(=O)c1cc(-c2ccccn2)nc2ccccc12)c1cccc([N+](=O)[O-])c1	i	?	-12.4%	-1.5%	i	-3.1%
O=[N+]([O-])c1cc(-c2ncccn2)c([N+](=O)[O-])s1	?	2.91µM*	2.31µM*	16.4µM*	16.4µM*	20.6µM*
CCCCCCC[n+]1c(/C=C/c2ccc(N(C)C)cc2)sc2ccccc21	?	0.282µM*	0.159µM*	/	i	/
CCCn1c(SCC(=O)Nc2ccc(NC(=O)CC)cc2)nc2c1c(=O)n(C)c(=O)n2C	i	20.6µM*	0.4%	-1.5%	i	-2.8%
C=CCN(Cc1cc(OC)ccc1OC)C(=O)c1cc2ccc(OC)cc2[nH]1	?	?	?	?	?	-15.5%
CCSc1ccc([C@@H]2[C@@H]3C(=O)N(CC)C(=O)[C@@H]3[C@]3(C(=O)OC)CCCCN23)cc1OC	i	?	-11.3%	-3.2%	i	1.2%
COCCNc1nc2c(c(=O)n(Cc3cccc(Br)c3)c(=O)n2C)n1C	i	23.1µM*	?	-1.0%	i	2.8%
CSc1ccc(CCNC(=O)c2ccc(-c3nc(COc4ccc(C)cc4)c(C)o3)cc2)cc1	i	-6.2%	-3.4%	/	i	/
Cc1cc2ccccc2n1CCNC(=O)c1ccc(Br)o1	i	29.1µM*	-28.5%	-2.6%	?	-3.1%
CCOc1ccc(CNC(=O)CCS(=O)(=O)c2ccc3c(c2)NC(=O)CO3)cc1OC	?	23.7%	2.5%	?	i	11.6%
C=CC1=C(C)/C(=C/c2[nH]c(Cc3[nH]c(/C=C4\NC(=O)C(C)=C4C=C)c(C)c3CCC(=O)O)c(CCC(=O)O)c2C)NC1=O	/	-13.6%	-48.5%	/	/	/
COc1ccc(CNCCC(c2ccc(F)cc2)c2ccc(OC)cc2)cc1 (centres undefined)	?	10.3µM*	11.6µM*	20.6µM*	23.1µM*	20.6µM*
Cc1cc(C)n(-c2nnc(NCc3ccc(Cl)cc3)nn2)n1	i	?	-14.0%	-15.2%	i	-28.0%
OCCC#Cc1ccc(CN2CCN(C3CCCCC3)C(CCO)C2)cc1 (centres undefined)	i	9.7%	3.6%	1.2%	?	-1.2%
COCCn1ccc2c(OCC(=O)Nc3cccc(OC)c3)cccc2c1=O	?	14.6µM*	?	/	i	/
CCCCn1nnnc1C(c1ccccc1)N1CCN(CC)CC1 (centres undefined)	?	-11.2%	-22.4%	12.0%	i	9.7%
CCc1ccc(NC(=O)CSC2=Nc3ccccc3C3=NC(CCC(=O)NCc4ccccc4)C(=O)N23)cc1 (centres undefined)	i	23.1µM*	?	/	i	/
COc1cc(OC)c2c(-c3cccc(-c4ccc(O)cc4)c3)cc(=O)oc2c1	?	16.4µM*	?	?	16.4µM*	?
COc1ccccc1C(=O)N1CCN(C(=O)c2oc3c(C)c(C)ccc3c2C)CC1	i	16.4µM*	?	-8.0%	?	-2.6%
